PMC7862700, “An all-to-all approach to the identification of sequence-specific readers for epigenetic DNA modifications on cytosine”

Key:
Assay in all cases: DAPPL (digital affinity profiling via proximity ligation, sequencing); 10 mM Tris-HCl pH 7.5, 50 mM NaCl, 1 mM DTT, 4% glycerol, room temperature, 30 min; GST-TFs on glutathione beads, 16-mer random dsDNA library, 0.1% formaldehyde crosslink after washing; high values mean tight binding
Settings in all cases: protein: recombinant; tags: N-terminal GST; dsDNA, one strand shown
ERG = target: T1, ERG (Homo sapiens, UniProt P11308 1-479)
T1 sequence: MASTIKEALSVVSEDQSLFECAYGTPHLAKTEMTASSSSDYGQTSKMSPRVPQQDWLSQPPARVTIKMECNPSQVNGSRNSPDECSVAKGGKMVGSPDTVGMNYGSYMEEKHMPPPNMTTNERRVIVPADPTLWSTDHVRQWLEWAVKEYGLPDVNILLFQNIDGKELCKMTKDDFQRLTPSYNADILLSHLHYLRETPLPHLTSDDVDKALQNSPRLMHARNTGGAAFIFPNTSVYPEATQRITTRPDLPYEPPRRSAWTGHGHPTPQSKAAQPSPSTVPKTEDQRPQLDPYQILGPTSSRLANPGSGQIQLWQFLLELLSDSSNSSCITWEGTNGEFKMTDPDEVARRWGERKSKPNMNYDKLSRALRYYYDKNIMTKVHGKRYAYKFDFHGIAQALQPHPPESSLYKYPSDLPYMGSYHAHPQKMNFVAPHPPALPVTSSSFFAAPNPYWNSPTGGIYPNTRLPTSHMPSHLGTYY
Procedure, shortened: (§1)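 Binding signal is each hexamer's read frequency for a factor divided by its frequency in the tag-only sample. The factors were GST-fused human transcription factors from yeast, captured on glutathione beads, DNA-barcoded and pooled with that sample. Pools were incubated with 200 nmole of a random double-stranded 16-mer DNA library in Tris/NaCl/DTT/glycerol buffer at room temperature for 30 min, then washed, crosslinked with 0.1% formaldehyde, proximity-ligated with BsaI/T4 ligase (1 h, 37 °C), PCR-amplified and sequenced on an Illumina NextSeq500.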

ELF1 = ELF1 (Homo sapiens, UniProt P32519 1-619)
Sequence of ELF1 (P32519 whole entry): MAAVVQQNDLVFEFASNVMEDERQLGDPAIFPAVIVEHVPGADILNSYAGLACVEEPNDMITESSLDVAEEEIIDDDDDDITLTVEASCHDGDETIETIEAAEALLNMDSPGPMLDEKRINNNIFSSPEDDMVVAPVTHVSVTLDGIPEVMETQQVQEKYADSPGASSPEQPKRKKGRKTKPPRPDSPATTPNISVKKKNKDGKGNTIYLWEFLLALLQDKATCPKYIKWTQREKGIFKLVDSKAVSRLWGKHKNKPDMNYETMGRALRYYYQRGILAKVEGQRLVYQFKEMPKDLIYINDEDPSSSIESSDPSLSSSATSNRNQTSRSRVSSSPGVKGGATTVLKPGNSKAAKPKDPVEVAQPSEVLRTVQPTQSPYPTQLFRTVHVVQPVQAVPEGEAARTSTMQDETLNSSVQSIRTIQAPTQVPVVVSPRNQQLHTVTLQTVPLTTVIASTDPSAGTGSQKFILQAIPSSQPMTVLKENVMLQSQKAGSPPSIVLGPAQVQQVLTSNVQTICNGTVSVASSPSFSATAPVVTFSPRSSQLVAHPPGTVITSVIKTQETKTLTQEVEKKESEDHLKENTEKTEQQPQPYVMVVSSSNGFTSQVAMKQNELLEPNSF
Procedure, shortened: as §1

EHF = target: T2, EHF (Homo sapiens, UniProt Q9NZC4 1-300)
T2 sequence: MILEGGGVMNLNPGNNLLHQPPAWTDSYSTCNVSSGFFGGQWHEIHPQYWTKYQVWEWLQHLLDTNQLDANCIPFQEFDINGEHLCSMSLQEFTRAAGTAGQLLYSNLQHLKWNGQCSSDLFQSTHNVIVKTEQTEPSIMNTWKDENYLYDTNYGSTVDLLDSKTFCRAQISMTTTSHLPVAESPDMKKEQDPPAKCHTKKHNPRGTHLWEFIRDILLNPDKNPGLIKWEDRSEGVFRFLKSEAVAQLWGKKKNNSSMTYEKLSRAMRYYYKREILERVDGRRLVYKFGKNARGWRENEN
Procedure, shortened: as §1

SPI1 = SPI1 (Homo sapiens, UniProt P17947 1-270)
Procedure, shortened: as §1

SPIB = SPIB (Homo sapiens, UniProt Q01892 1-262)
Sequence of SPIB (Q01892 whole entry): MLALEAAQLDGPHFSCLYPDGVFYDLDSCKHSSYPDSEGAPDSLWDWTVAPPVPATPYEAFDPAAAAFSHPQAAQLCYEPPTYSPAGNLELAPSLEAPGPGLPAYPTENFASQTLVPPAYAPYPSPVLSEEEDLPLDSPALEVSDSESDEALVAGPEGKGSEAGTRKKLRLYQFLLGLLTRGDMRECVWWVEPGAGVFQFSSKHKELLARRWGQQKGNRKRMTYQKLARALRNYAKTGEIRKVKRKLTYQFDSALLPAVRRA
Procedure, shortened: as §1

ETV5 = ETV5 (Homo sapiens, UniProt P41161 1-510)
Sequence of ETV5 (P41161 whole entry): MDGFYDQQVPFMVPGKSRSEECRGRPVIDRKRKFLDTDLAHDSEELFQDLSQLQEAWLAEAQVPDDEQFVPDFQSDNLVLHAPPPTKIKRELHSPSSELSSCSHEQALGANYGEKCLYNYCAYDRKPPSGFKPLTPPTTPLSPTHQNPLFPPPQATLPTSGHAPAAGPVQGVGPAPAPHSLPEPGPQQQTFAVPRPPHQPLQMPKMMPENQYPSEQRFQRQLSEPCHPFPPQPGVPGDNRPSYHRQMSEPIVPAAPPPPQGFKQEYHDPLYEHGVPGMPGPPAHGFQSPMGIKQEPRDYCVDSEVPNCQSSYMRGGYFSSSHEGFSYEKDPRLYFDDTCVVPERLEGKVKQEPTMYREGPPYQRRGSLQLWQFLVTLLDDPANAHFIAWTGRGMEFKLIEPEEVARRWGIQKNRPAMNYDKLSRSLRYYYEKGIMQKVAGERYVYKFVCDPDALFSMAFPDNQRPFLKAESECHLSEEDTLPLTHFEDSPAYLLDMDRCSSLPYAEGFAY
Procedure, shortened: as §1

ELF4 = ELF4 (Homo sapiens, UniProt Q99607 1-663)
Sequence of ELF4 (Q99607 whole entry): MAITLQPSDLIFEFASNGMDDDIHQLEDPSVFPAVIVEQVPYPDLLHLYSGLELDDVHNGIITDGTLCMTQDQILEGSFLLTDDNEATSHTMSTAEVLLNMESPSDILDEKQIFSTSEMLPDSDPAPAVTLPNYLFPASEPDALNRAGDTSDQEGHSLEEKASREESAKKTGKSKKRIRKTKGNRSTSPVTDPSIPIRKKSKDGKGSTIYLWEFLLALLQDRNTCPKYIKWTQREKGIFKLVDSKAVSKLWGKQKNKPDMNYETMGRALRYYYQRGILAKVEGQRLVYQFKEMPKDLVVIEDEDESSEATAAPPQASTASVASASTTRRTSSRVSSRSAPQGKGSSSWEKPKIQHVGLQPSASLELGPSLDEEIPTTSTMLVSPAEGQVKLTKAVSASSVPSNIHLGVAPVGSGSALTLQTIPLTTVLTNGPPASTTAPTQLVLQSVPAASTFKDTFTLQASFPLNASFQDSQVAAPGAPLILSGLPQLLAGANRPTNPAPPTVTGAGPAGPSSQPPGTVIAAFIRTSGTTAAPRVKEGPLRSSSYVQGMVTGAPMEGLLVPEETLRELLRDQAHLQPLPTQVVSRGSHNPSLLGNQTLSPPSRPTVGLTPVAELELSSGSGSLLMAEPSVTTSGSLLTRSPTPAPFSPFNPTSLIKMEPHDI
Procedure, shortened: as §1

ETV1 = ETV1 (Homo sapiens, UniProt P50549 1-477)
Sequence of ETV1 (P50549 whole entry): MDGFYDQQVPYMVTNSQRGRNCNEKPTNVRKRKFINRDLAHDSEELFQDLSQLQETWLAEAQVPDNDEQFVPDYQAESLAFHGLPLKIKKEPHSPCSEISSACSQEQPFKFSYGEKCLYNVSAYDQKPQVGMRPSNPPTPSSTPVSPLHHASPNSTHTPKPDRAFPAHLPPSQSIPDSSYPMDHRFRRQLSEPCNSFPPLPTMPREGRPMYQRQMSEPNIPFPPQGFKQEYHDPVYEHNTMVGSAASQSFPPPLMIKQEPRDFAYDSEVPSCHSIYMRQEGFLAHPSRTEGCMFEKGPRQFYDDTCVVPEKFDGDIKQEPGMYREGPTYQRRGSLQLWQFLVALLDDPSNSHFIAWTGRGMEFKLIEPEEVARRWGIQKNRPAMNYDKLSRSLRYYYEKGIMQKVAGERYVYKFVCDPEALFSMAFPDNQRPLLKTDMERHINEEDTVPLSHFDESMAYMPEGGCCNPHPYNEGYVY
Procedure, shortened: as §1

ETS2 = target: T3, ETS2 (Homo sapiens, UniProt P15036 1-469)
T3 sequence: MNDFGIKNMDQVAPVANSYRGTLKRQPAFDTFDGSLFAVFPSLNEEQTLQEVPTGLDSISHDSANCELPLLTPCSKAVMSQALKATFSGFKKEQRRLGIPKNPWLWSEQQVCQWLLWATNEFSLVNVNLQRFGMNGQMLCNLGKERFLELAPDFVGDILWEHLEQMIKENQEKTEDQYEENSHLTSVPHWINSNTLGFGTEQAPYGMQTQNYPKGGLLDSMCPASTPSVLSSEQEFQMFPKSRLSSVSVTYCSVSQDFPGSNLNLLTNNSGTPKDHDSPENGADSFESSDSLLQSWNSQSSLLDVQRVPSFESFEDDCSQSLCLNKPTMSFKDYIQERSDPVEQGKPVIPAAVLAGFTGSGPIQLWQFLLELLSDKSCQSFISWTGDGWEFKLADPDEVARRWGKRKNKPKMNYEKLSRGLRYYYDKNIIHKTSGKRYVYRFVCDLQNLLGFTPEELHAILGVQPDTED
Procedure, shortened: as §1

ETV3 = target: T4, ETV3 (Homo sapiens, UniProt P41162-2 1-143)
T4 sequence: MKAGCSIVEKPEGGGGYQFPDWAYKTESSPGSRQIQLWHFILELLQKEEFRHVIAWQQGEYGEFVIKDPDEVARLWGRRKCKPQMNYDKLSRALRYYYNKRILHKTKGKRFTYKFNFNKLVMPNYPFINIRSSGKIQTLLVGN
Procedure, shortened: as §1

ELK1 = target: T5, ELK1 (Homo sapiens, UniProt P19419 1-428)
T5 sequence: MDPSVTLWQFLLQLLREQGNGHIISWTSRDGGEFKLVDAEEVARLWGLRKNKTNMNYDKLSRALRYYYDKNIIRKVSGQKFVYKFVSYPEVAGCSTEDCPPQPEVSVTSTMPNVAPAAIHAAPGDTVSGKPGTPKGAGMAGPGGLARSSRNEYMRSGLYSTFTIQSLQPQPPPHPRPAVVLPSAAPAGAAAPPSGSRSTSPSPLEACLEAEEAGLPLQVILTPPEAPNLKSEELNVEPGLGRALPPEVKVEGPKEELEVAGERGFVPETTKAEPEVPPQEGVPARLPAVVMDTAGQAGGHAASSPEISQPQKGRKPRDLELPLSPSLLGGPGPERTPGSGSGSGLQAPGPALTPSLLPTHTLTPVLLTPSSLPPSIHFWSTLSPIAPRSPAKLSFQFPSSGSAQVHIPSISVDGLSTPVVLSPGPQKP
Procedure, shortened: as §1

GABPA = target: T6, GABPA (Homo sapiens, UniProt Q06546 1-454)
T6 sequence: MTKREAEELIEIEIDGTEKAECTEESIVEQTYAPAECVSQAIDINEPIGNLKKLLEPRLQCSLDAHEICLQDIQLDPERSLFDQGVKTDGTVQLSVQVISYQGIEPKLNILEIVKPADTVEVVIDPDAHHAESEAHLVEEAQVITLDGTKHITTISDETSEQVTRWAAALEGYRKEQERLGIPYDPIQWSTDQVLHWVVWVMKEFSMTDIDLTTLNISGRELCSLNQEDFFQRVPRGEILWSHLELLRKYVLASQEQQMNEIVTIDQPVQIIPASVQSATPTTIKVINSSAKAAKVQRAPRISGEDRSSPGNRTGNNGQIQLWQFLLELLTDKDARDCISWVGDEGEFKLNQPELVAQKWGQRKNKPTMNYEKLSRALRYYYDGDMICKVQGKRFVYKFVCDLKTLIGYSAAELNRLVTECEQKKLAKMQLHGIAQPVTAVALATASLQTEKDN
Procedure, shortened: as §1

FEV = target: T7, FEV (Homo sapiens, UniProt Q99581 1-238)
T7 sequence: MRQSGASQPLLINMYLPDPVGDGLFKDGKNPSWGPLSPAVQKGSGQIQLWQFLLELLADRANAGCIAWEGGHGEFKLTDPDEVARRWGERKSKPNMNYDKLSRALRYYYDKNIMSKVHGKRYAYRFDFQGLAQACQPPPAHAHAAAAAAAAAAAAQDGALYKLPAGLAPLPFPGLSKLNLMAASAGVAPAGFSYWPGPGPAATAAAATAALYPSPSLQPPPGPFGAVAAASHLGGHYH
Procedure, shortened: as §1

ELK4 = target: T8, ELK4 (Homo sapiens, UniProt P28324-2 1-405)
T8 sequence: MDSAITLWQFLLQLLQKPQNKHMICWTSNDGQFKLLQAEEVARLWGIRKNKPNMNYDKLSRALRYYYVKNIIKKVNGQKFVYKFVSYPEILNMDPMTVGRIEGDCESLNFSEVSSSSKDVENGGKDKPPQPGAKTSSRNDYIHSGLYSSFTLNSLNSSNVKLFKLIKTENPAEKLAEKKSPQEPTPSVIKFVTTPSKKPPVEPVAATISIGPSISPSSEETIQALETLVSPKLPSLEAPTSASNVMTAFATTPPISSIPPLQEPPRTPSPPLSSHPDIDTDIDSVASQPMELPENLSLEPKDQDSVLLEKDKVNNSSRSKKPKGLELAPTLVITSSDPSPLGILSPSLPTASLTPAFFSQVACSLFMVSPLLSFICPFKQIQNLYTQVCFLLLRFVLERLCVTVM
Procedure, shortened: as §1

ERF = target: T9, ERF (Homo sapiens, UniProt P50548 1-548)
T9 sequence: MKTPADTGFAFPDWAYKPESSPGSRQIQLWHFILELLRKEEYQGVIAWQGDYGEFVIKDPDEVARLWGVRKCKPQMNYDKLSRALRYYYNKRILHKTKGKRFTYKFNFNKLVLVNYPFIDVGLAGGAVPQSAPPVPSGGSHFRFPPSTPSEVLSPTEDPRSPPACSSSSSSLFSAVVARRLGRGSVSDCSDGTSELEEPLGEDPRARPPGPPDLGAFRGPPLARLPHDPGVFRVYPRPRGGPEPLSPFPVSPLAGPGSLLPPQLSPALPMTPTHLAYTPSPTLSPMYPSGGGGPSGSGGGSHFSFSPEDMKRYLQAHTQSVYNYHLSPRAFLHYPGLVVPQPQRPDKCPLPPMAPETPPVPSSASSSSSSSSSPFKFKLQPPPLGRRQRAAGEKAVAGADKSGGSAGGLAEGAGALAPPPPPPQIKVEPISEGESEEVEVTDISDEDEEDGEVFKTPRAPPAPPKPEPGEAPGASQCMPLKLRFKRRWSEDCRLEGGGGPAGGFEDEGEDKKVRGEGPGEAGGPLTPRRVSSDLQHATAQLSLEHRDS
Procedure, shortened: as §1

ETV3L = target: T10, ETV3L (Homo sapiens, UniProt Q6ZN32 1-361)
T10 sequence: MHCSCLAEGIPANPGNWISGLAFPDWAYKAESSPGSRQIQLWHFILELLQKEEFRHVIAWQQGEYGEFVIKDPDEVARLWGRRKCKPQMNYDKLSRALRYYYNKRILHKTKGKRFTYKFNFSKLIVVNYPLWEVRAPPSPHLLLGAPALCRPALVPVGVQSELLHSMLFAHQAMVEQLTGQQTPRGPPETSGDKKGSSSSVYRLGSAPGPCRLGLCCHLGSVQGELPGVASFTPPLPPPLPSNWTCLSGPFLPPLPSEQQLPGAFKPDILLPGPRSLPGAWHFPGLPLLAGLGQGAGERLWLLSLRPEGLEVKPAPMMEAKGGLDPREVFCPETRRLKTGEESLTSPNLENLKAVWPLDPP
Procedure, shortened: as §1

ETV6 = ETV6 (Homo sapiens, UniProt P41212 1-452)
Sequence of ETV6 (P41212 whole entry): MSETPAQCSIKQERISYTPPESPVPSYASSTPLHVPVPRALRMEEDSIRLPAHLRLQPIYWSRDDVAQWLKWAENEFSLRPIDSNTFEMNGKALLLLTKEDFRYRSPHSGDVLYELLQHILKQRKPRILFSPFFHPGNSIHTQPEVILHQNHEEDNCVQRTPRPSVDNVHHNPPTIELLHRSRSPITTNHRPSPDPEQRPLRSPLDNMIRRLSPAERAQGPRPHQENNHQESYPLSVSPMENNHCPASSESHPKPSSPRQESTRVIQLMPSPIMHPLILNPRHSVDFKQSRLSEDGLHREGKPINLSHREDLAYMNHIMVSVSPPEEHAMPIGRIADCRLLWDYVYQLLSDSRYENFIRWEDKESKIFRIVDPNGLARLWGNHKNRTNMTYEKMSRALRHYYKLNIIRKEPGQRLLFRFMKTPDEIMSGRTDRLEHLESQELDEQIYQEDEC
Procedure, shortened: as §1

## GAACTG
ERG
  binding signal: 1.06 fold enrichment (6-mer frequency, TF over GST control)
ELF1
  binding signal: 1.02 fold enrichment (6-mer frequency, TF over GST control)
EHF
  binding signal: 1.01 fold enrichment (6-mer frequency, TF over GST control)
SPI1
  binding signal: 1.2 fold enrichment (6-mer frequency, TF over GST control)
SPIB
  binding signal: 1.01 fold enrichment (6-mer frequency, TF over GST control)
ETV5
  binding signal: 1.05 fold enrichment (6-mer frequency, TF over GST control)
ELF4
  binding signal: 1.02 fold enrichment (6-mer frequency, TF over GST control)
ETV1
  binding signal: 1.05 fold enrichment (6-mer frequency, TF over GST control)
ETS2
  binding signal: 1.02 fold enrichment (6-mer frequency, TF over GST control)
ETV3
  binding signal: 1.09 fold enrichment (6-mer frequency, TF over GST control)

## GCAATC
ELK1
  binding signal: 1.05 fold enrichment (6-mer frequency, TF over GST control)
GABPA
  binding signal: 1.04 fold enrichment (6-mer frequency, TF over GST control)
ERG
  binding signal: 1.03 fold enrichment (6-mer frequency, TF over GST control)
ELF1
  binding signal: 1.09 fold enrichment (6-mer frequency, TF over GST control)
SPI1
  binding signal: 1.02 fold enrichment (6-mer frequency, TF over GST control)
SPIB
  binding signal: 1.05 fold enrichment (6-mer frequency, TF over GST control)
FEV
  binding signal: 1.05 fold enrichment (6-mer frequency, TF over GST control)
ETV5
  binding signal: 1.06 fold enrichment (6-mer frequency, TF over GST control)
ELF4
  binding signal: 1.02 fold enrichment (6-mer frequency, TF over GST control)
ELK4
  binding signal: 1.07 fold enrichment (6-mer frequency, TF over GST control)
ETV1
  binding signal: 1.06 fold enrichment (6-mer frequency, TF over GST control)
ERF
  binding signal: 1.03 fold enrichment (6-mer frequency, TF over GST control)
ETV3L
  binding signal: 1.01 fold enrichment (6-mer frequency, TF over GST control)
ETS2
  binding signal: 1.04 fold enrichment (6-mer frequency, TF over GST control)
ETV3
  binding signal: 1.06 fold enrichment (6-mer frequency, TF over GST control)
ETV6
  binding signal: 1.11 fold enrichment (6-mer frequency, TF over GST control)
